High-throughput results deposited in PubChem BioAssay by University of Kansas High Throughput Screening Laboratory.
Pf apPOL block = Pf-apPOL DNA polymerase inhibition; AID 1794808; hit rate 0.25% among 210,000; inhibition, % at 10 µM; Recombinant Pf-apPOL, molecular beacon fluorescence, 1.5 h
mHTT CaM bind = mHTT-calmodulin interaction abrogation | AID 1671202 | hit rate 3.6% among 190,000 | P42858 | AlphaScreen His-mHTT/GST-CaM binding, luminescence | inhibition, % at 15 µM;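 further: 0% = both proteins with DMSO and 100% = one protein alone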
* marks the source's active call; other numbers are inactive results; · = no result shown. Hits are enriched below; roughly 3.5% of the tested compounds scored in any of these assays. No stated cut-off is given here; in the data, active means inhibition above about 50%; inactive means the rest.

SMILES | Pf apPOL block | mHTT CaM bind
O=C1OC(c2cccc(Cl)c2)=N/C1=C/c1ccc([N+](=O)[O-])cc1 | -3.6 | -3.0
N#CC(=Cc1ccc(Cl)cc1)c1nc(-c2cc3ccccc3oc2=O)cs1 | -12.2 | 1.9
O=C(NCc1ccc(N2CCCCCC2)nc1)c1ccccc1Br | -0.2 | 12.8
Cc1cccc(C(=O)N2CCCC(C(=O)Nc3ccc(Cl)cc3)C2)c1 (stereo not drawn) | -1.3 | 27.0
Brc1ccccc1-c1nnc2n1N=C(c1ccccc1)CS2 | -3.6 | 31.0
Cc1cc(C)c2c(N(C)C)nc(C(=O)N3CCCCCC3)nc2n1 | -0.3 | -14.0
COCCNC(=O)C(=O)NCCC1=CCCCC1 | -6.2 | -9.1
COc1ccc(-c2[nH]ncc2Oc2ccccc2)c(O)c1 | -9.0 | 35.0
COc1ccccc1/C=C/C=C1N=C(/C=C/c2ccccc2OC)OC\1=O | -3.0 | 41.0
O=C(NCc1ccccc1Cl)c1cc(-c2cccnc2)nc2ccccc12 | -5.3 | 23.0
Cc1ccc(C2C3=C(Nc4ncnn42)c2ccccc2OC3c2cccs2)cc1 (stereo not drawn) | -5.2 | 41.0
CNC(=O)C(=O)Nc1nc(-c2ccccc2)cs1 | 1.7 | -0.7
CC1=C(C(=O)Nc2cccc(C(F)(F)F)c2)C(c2sccc2C)C2=C(CC(C)(C)CC2=O)N1 (stereo not drawn) | -2.3 | 29.0
COc1ccccc1-n1c(C)c2c(C)nnc(C)c2c1C | 0.5 | 32.0
Cc1cccc(Nc2ccccc2C(=O)O)c1 | 1.5 | ·
COc1ccc(C2CC3(O)CC(C#N)(C(=O)N3)C2(C#N)C#N)cc1 (stereo not drawn) | -1.6 | 2.0
COc1ccc(OC)c(C=C2Oc3cc(OCC(=O)OC(C)C)ccc3C2=O)c1 | -0.7 | -23.5
CCOc1cc(/C=C2\SC(=N)NC2=O)ccc1OCc1ccc(Br)cc1 | 3.3 | 34.0
NS(=O)(=O)c1ccc2c(c1)C1C=CCC1C(c1ccc(Cl)cc1Cl)N2 (stereo not drawn) | -1.7 | 79.0*
COc1ccccc1N(C)c1cc2c(c3c1ccn3C)C1CCC2O1 (stereo not drawn) | -2.5 | 67.2*
O=C1c2ccc(-c3nc4ccccc4o3)cc2C(=O)N1c1ccc([N+](=O)[O-])cc1 | -2.9 | 8.0
COc1ccc(-c2c(C)[nH]n3c(=O)cc(-c4ccccc4)nc23)cc1 | 1.7 | 73.0*
CC(=O)Nc1ccc(NC(=O)CCc2ccc3ccn(C)c3c2)cc1 | -1.5 | -7.3
COc1ccc(-c2csc(Nc3ccc(C)c(C)c3)n2)cc1F | -4.6 | 52.0*
Cc1ccc(-c2cc(C(=O)N3CCN(c4ccc(F)cc4)CC3)ccn2)s1 | 32.9 | 74.1*
SMILES | Pf apPOL block | mHTT CaM bind
Cc1nc(C)c(C)c(N2CCN(C(=O)c3ccc(Br)cc3)CC2)n1 | 0.4 | 10.0
CC(Oc1ccccc1F)C(=O)NCCN1CCCCC1 (stereo not drawn) | -2.9 | -1.0
COc1ccc(Nc2c([N+](=O)[O-])cc([N+](=O)[O-])c3cccnc23)cc1 | -4.5 | 14.0
COCCn1cc2c3c(cccc31)CN(C(=O)c1ccc(F)cc1)CC2 | -0.9 | 64.2*
CC(C)NC(=O)c1ccc(OCC2CCCN(C(=O)c3cc(F)ccc3Cl)C2)cc1 (stereo not drawn) | -5.4 | 4.3
Cc1nc2c(C(=O)NCCN(C)C)c[nH]n2c(=O)c1Cc1ccccc1F | 2.9 | 18.0
CCNS(=O)(=O)c1cccc2c1C(=O)c1ccccc1C2=O | 4.1 | 12.0
COc1ccc(NC(=O)/C=C/c2ccc(Cl)cc2)cc1 | -8.6 | ·
Cc1ccc(CC(=O)N2CCc3c(c(COCc4ccccc4F)nn3C)C2)cc1 | -8.5 | 6.5
COCC(C)NC(=O)C(c1ccccc1)c1ccccc1 (stereo not drawn) | -9.4 | -8.9
Cc1cc(N2CCN(C)CC2)nc2ccc(NC(=O)/C=C/c3cccc(Cl)c3)cc12 | -7.9 | 94.0*
CCc1nc2cccnc2n1C1CCN(C(=O)CCCc2ccccc2)C1 (stereo not drawn) | -8.2 | 24.3
Cc1nc2c(C(=O)NCc3ccccn3)cnn2c(C)c1Cc1cccc(Cl)c1 | -5.6 | 72.0*
Cc1noc(-c2nn(C)c3c2CN(C(=O)c2cc(F)ccc2F)CC3)n1 | -2.5 | 4.7
Oc1ccc(-c2[nH]ncc2Oc2ccccc2)c(O)c1O | -2.4 | 100.0*
COc1cccc(Nc2ncc3c(n2)CCN(Cc2cccc(OC)c2OC)C3)c1 | -6.0 | 26.3
Cc1c(CC(Cl)(Cl)Cl)c2c(n1-c1ccc([N+](=O)[O-])cc1)CCCC2=O | -8.1 | 73.0*
Oc1cccc(C2c3cccn3CCCN2Cc2cc(Cl)ccc2O)c1 (stereo not drawn) | -1.6 | 100.3*
N#Cc1c(NC(=O)C2CCCO2)sc2c1CCCC2 (stereo not drawn) | · | -5.9
CCC(C)Nc1nc(C)nc2c1c(C)nn2-c1ccccc1 (stereo not drawn) | 1.5 | 99.3*
CN1C(=O)c2cccnc2Sc2cc(C(=O)NCc3cccc(Cl)c3)ccc21 | -14.6 | 51.7*
O=C(CCSc1ccc(Cl)cc1)Nc1ccccc1Cl | -5.7 | -20.3
CC1CN(CC(O)COc2ccc(C34CC5CC(CC(C5)C3)C4)cc2)CC(C)O1 (stereo not drawn) | 0.2 | 17.6
Cc1ccc2nc(C3C(=O)c4ccc(Br)cc4C3=O)ccc2c1 (stereo not drawn) | -5.7 | 3.4
COc1nccc(N2CCC(CC(=O)NCc3cccc(Cl)c3)CC2)n1 | -3.9 | 6.4
SMILES | Pf apPOL block | mHTT CaM bind
C=CCCCC(=O)Nc1ccccc1Br | 67.2* | 25.6
Clc1ccc(-c2cc3n(c2)CCn2cccc2-3)cc1Cl | -6.9 | 100.0*
O=C(Cc1csc(Nc2cccc(Cl)c2)n1)NCc1cccnc1 | -9.3 | -5.1
O=C(c1ccc2nc(-c3ccco3)c(-c3ccco3)nc2c1)N(CCO)c1ccccc1 | 1.9 | 66.8*
O=C(O)c1cccc(Nc2nc(-c3ccccn3)cs2)c1 | -4.1 | 96.0*
Cc1ccccc1NS(=O)(=O)c1ccc(Cl)c(C(=O)Nc2ccccc2[N+](=O)[O-])c1 | 6.9 | 23.6
O=C(NCC(O)c1ccc(C(F)(F)F)cc1)C(c1ccccc1)c1ccccc1 (stereo not drawn) | -5.8 | 86.2*
Nc1ncnc2c1ncn2C1OC(CO)C2OP(=O)(O)OC21 (stereo not drawn) | -6.0 | ·
CCn1ccc2sc(C)c(C(=O)N3CCC(N4CCCCC4)CC3)c2c1=O | -13.9 | 21.7
COc1ccc(C2=NN3C(C2)c2cccc(OC)c2OC3(C)C)cc1 (stereo not drawn) | -17.5 | 51.0*
C=CCc1cc(OC)ccc1OCC(O)CN1CC(C)CC(C)C1 (stereo not drawn) | 2.5 | 1.3
Cc1ccc(C)c(N2CCN(C(=O)C3CCN(c4ccncc4)CC3)CC2)c1 | -2.7 | 0.2
CSc1cccc2sc(NCCN3CCOCC3)nc12 | -1.5 | -1.8
Fc1ccc(-c2noc(Cc3nnc(-c4cccc(F)c4)o3)n2)cc1 | -2.7 | -9.7
COc1ccc(C(=O)Oc2cc(C)[nH]c(=O)c2[N+](=O)[O-])c(OC)c1 | 0.7 | 55.8*
Cc1ccsc1CCNS(=O)(=O)c1ccc2[nH]c3c(c2c1)CCCC3 | -0.8 | 61.5*
Cc1ccccc1NC(=O)c1cc2c(CO)cnc(C)c2oc1=Nc1ccc(Cl)cc1 | 2.3 | 6.0
COc1ccc(Br)cc1/C=C1/N=C(c2cccc(C)c2OC)OC1=O | -3.2 | 0.0
CCCOc1cccc(C(=O)Nc2ccc(C)cc2)c1 | -7.1 | -23.6
COc1ccc(CN2CCc3nc(N4CCC(C)CC4)ncc3C2)c(OC)c1 | 3.0 | 73.5*
COc1ccc(-c2cnc(-c3c(O)c(C)nc4ccccc34)o2)cc1 | -1.0 | 60.0*
